# Hits are enriched below; roughly 1.2% of the tested compounds scored in any of these assays.
# PTAP TSG101 blk: blocks PTAP/TSG101 interaction to inhibit HIV-1 budding. Q99816. Fluorescence polarization, FITC-PTAP peptide / Tsg101 binding. Potency, µM (doses to about 115 µM), usual class: inhibitors. 340,000 tested, under 10 active. AID 493005; active means well fitted inhibition curve with a large enough effect in the main read-out, with a control signal flat, not every such curve was filed as active; inconclusive means small, poorly fitted or top-dose-only effect, or effect the other way, or a change in a side signal; inactive means no such curve, though single readings can be large or run the other way
# Target sequence (Q99816 whole entry, looked up): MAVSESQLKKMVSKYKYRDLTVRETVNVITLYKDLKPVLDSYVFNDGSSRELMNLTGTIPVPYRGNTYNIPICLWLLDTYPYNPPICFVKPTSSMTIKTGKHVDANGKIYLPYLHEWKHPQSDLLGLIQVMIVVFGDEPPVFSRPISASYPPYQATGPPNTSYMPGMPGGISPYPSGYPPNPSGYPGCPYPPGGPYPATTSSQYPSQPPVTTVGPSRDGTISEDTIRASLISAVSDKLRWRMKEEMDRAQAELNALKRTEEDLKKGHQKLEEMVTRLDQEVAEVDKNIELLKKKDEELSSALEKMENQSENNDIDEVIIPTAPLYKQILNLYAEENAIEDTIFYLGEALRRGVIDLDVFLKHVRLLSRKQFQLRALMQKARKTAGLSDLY
#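 Fluorescence anisotropy tracks displacement of a FITC-tagged PTAP peptide (50 nM) from the Tsg101 binding domain (10 uM), following a 20 min room-temperature incubation at pH 7.5.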
# Anesthetic bind: binds horse apoferritin like a general anesthetic. actives 0.074% (n = 350,000). apoferritin/1-aminoanthracene competitive binding, fluorescence. P02791. Potency, µM (titrated, usually from 77.5 µM), actives largely listed as inhibitors; further: nearly all actives have a fitted effect of over 20% in size
# Target sequence (P02791 2-175 limits assumed): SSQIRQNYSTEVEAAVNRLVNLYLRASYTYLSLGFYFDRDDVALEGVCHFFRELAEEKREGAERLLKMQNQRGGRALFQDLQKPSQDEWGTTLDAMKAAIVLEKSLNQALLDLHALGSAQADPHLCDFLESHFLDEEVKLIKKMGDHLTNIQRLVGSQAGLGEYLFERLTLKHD
#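 Steps: apoferritin (10 uM) was premixed with half-saturated 1-AMA in PBS, compounds were pin-transferred, plates stood 10 min at room temperature, fluorescence was read at 380/535 nm, and curves were fitted with a Hill equation.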
# ASM inhibitor: blocks human secretory acid sphingomyelinase; Potency, µM (highest dose often 57.5 µM), hits mostly inhibitors; actives 0.006% (n = 340,000); placental ASM, HMU-PC fluorogenic substrate, 60 min; P17405; AID 504937
#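 Fluorogenic HMU-PC substrate (9 uM final) is turned over by placental ASM in 60 min at 37 C after a 10 min compound preincubation. Reaction ended by alkaline stop (pH 10), with fluorescence read at 386/447 nm.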
# TSHR antag: antagonists of human thyroid stimulating hormone receptor. P16473. TSHR-expressing cells, TSH-stimulated cAMP HTRF, 2 h; stronger effect = lower value. activity change, negative = inhibition, % at 11.5 µM. actives 0.2% (n = 330,000). AID 504810;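 active means activity change below a set negative limit, meaning inhibition stronger than a set level, cut at about -70% in these data; inconclusive means activity change between two set negative limits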
#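 Antagonism was scored as loss of TSH-driven cAMP in TSHR cells, stimulated with 4nM TSH (EC80) for 2 hours at 37 deg C and detected by homogeneous HTRF competition immunoassay.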
# BRCA1 expr act: increases BRCA1 expression. Potency, µM (top dose mostly 46.1 µM), most hits filed as activators. AID 624202. actives 1.1% (n = 380,000). MCF7-BRCA1-FFLuc reporter, luminescence, 48 h; response scale: scaled: vehicle 0%, 10 µM genistein 100%; further: nearly all actives have a fitted effect of over 80% in size
#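 Compounds are tested at multiple concentrations on MCF7 BRCA1-luciferase reporter cells seeded at 2000 per well; after 48 h, a single luminescence end-point is taken and curves fitted to the normalized data.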
# Hits are given with their value; - = inactive; ? = inconclusive; . = no result given; [ ] = remark or other dose. Unless noted, the call rests on the fitted dose curve; in most records, active means well fitted curve in the direction sought with a large enough effect; inconclusive means small, poorly fitted or top-dose-only effect, or another doubt; inactive means no such curve, though single readings can be large; an effect the other way counts as inactive or inconclusive.
SMILES,PTAP TSG101 blk,Anesthetic bind,ASM inhibitor,TSHR antag,BRCA1 expr act
CO[C@H]1COC(=O)[C@H]2CCCN2C(=O)C/C=C\[C@@H](C)[C@H](OC)COC(=O)[C@@H](OCc2ccccc2)/C=C\[C@@H]1C,.,-[15.3 µM],.,.,.
Nc1c(Br)cc(/C=C/c2ccnc3ccccc23)cc1Br,.,.,.,.,-
O=C(COc1ccc2c(c1)OCO2)Nc1nccs1,-,-,-,-,3.2µM
O=C(Nc1ccc(Br)cc1F)c1ccc2nsnc2c1,-,-,-,-,?
Cc1snc(SCC(=O)c2ccc([N+](=O)[O-])cc2)c1C#N,-,-,-,-,-
C[S+](C)CC(=O)c1ccc2ccccc2c1,.,.,.,.,-
CCC1=C[C@@H]2CN(C1)Cc1c([nH]c3ccccc13)[C@@](C(=O)OC)(c1cc3c(cc1OC)N(C)[C@H]1[C@@](O)(C(=O)OC)[C@H](OC(C)=O)[C@]4(CC)C=CCN5CC[C@]31[C@@H]54)C2,.,-,.,.,?
CSCC[C@H](NC(=O)[C@H](Cc1ccccc1)NC(=O)[C@H](Cc1cnc[nH]1)NC(=O)CNC(=O)[C@@H](NC(=O)[C@H](C)NC(=O)[C@H](Cc1c[nH]c2ccccc12)NC(=O)[C@H](CCC(N)=O)NC(=O)[C@@H]1CCCN1C(=O)[C@@H](NC(=O)[C@@H]1CCC(=O)N1)C(C)C)C(C)C)C(N)=O,.,-,.,.,.
NS(=O)(=O)c1ccc(CCNC(=O)c2ccc(Cl)s2)cc1,-,-,-,-,-
Cc1ccc(N2Cc3ccccc3C2=S)cc1,-,-,-,-,4µM
COc1ccc(-c2nc3c(c(SCC(=O)N4CCOCC4)n2)Cc2c(CO)cnc(C)c2O3)cc1,-,-,-,-135,-
Cc1ccc(/C=N/N2CCN(c3ccccn3)CC2)o1,-,-,-,-,10µM
O=C(Cc1ccccc1Cl)NO,.,.,.,.,-
CCCCCCCCCCCCCCCCOC[C@H](COP(=O)([O-])OCC[N+](C)(C)C)OC(=O)NC,.,-,.,.,.
Nc1ccc(Sc2ccc([N+](=O)[O-])cc2)cc1,-,11µM,-,-,-
c1ccn2c(SCc3cn4ccsc4n3)nnc2c1,-,-,-,-,5µM
CC(=O)N1N=C(c2ccc(C)cc2)OC1c1ccc(Br)cc1 (stereo not given),-,-,-,-,13µM
CCSc1nnc(NC(=O)c2ccc3nc[nH]c3c2)s1,-,.,-,-,3.16µM
O=c1cc(-c2ccc(O)c(O)c2)oc2ccccc12,.,-,.,.,.
O=C(NCCc1nc2ccccc2n1CCOc1ccccc1)C1CCCCC1,.,.,.,.,-
CCc1cccc(NC(=O)COC(=O)c2ccccc2OCc2ccccc2Br)c1,.,.,.,.,-
CN(Cc1nccn1C)C(=O)c1ccc2nc(Cc3ccccc3F)oc2c1,-,-,-,-,12.6µM
COc1ccc2oc(C(=O)NC(C)(C)C)c(C)c2c1,-,-,-,-,7.08µM
C=CCn1cnc2c(NCc3ccccc3)ncnc21,-,-,-,-,3.98µM
C=C1C(=O)OC(CCCCCCCC)C1C(=O)O (stereo not given),.,-,.,.,.
SMILES,PTAP TSG101 blk,Anesthetic bind,ASM inhibitor,TSHR antag,BRCA1 expr act
COCCn1c(C)cc(C(=O)COC(=O)c2cccnc2SC)c1C,-,.,-,-,8.9µM
Cc1ccc(COn2c(-c3ccc(Cl)cc3)nc3ccc([N+](=O)[O-])cc32)cc1,-,-,-,-,10µM
O=C(Nc1cccc(-c2ccc(N3CCOCC3)nn2)c1)c1cccc(Cl)c1,.,.,.,.,7.08µM
C=C(NNC(C)=O)c1ccc(O)cc1,.,.,.,.,-
O=[N+]([O-])c1ccccc1CSc1nnc2ccccn12,-,-,-,-,?
Cc1ccc(NC(=O)CCN2C(=O)C3CCCCC3C2=O)c(O)c1 (stereo not given),-,.,-,-,-
O=C(/C=C/c1ccc(F)cc1)NCc1cccs1,-,-,-,-,14.1µM
CC1CCCC(C)N1C(=O)Cc1ccccc1 (stereo not given),-,13µM,-,-,-
CC(=O)c1cc(C#N)c(SCC(=O)OC(C)(C)C)nc1C,-,?,-,-,5.6µM
C/C(=N\O)c1sc(-c2ccccc2)nc1C,-,-,-,-,2.51µM
O=C1C=CC(=O)N1CCCCCCN1C(=O)C=CC1=O,-,-,-,-98.6,-
CCCCn1c(SCC(=O)Nc2cc(C)[nH]n2)nc2ccsc2c1=O,-,-,-,-,-
COc1ccc(/C=C/c2ccnc3ccccc23)c(OC)c1,.,.,.,.,-
CCOc1ccc(/C=N/N(C)c2ccccc2)cc1OC,-,-,-,-,4.5µM
N/C(=N\OC(=O)c1ccc(F)cc1)c1cccc([N+](=O)[O-])c1,-,-,-,-,-
COC(=O)C(Cc1ccc(OC(=O)c2ccccc2Cl)cc1)N1Cc2ccccc2C1=O (stereo not given),-,-,-,-,6.31µM
COc1ccc(/C=C/c2nnc(NC(=O)COc3ccc(Cl)cc3)s2)cc1,.,.,.,.,-
N/C(CS(=O)(=O)c1ccccn1)=N\OC(=O)c1ccccc1Cl,-,-,-,-,2.5µM
O=C(NCCc1ccccc1)c1cc2ccccc2oc1=O,-,-,-,-118.1,-
CN(C(=O)COC(=O)c1ccccc1OCC(=O)Nc1ccc(Br)cc1)c1ccccc1,.,.,.,.,-
CC(C)CCOc1ccc(CC(=O)NO)cc1,.,.,.,.,-
COc1cc(/C=N/N(c2ccccc2)c2ccccc2)ccc1O,-,-,-,-,-
CCN(CC)C(=O)N1CCN(/[N+]([O-])=N/Oc2ccc([N+](=O)[O-])cc2[N+](=O)[O-])CC1,.,.,.,.,-
OCC(O)C[n+]1cccc(Br)c1 (stereo not given),.,.,.,.,-
CC(=O)c1oc2ccccc2c1N,-,-,-,-,-
SMILES,PTAP TSG101 blk,Anesthetic bind,ASM inhibitor,TSHR antag,BRCA1 expr act
Clc1nc(NCc2cccs2)c2[nH]cnc2n1,.,.,.,.,-
O=C1C=CC(=O)N1c1ccc(Sc2ccc([N+](=O)[O-])cc2)cc1,.,-,.,-,.
CC1CCCCN1C(=O)Nc1cccc(Cl)c1 (stereo not given),-,22µM,-,-,-
O=C(OCn1nnc2ccccc2c1=O)C1CCCCC1,-,39.8µM,-,-,-
O=C(COc1ccc2c(c1)CCC2)N1CCc2ccccc21,-,?,-,-,10µM
Cc1occc1C(=O)Nc1ccc2c(c1)OCO2,-,-,-,-,3.2µM
Cc1c(Cl)sn(-c2ccc(Cl)cc2)c1=O,-,-,-,-88,-
CN(Cc1nccs1)C(=O)c1ccc2nc(Cc3ccccc3F)oc2c1,-,-,-,-,3.16µM
CN(C)c1ccc(/C=N\Nc2ccc([N+](=O)[O-])cc2[N+](=O)[O-])cc1Br,.,.,.,.,-
CC(=O)NCCc1nc2cc(NC(=O)c3ccc([N+](=O)[O-])cc3)ccc2n1C,-,-,-,-,6.3µM
CNC(=O)C1(C(F)(F)F)CC(CCCO)CCCO1 (stereo not given),.,-,.,.,.
Cc1ccc2nc(-c3ccc(N)cc3)sc2c1,-,-,-,-,-
CCN1C(=O)[C@@H]2[C@H]3C(=CC[C@@H]2C1=O)C1(OCCCO1)[C@H]1O[C@@H]1[C@H]3O,.,-[15.3 µM],.,.,.
COc1ccc(-n2nc(C(=O)NCC(=O)N3CCCCC3)c3ccccc3c2=O)c(OC)c1,-,-,-,-,12.6µM

# Screening data: PubChem, National Center for Advancing Translational Sciences (NCATS)
